HPGD block – HPGD (human) dehydrogenase inhibition; P15428; purified HPGD, NADH fluorescence kinetic, PGE2 substrate; Potency, µM, hits mostly inhibitors; actives 4.3% (n = 150,000); active = well fitted inhibition curve with a large enough effect, not every such curve was filed as active; inconclusive = small, poorly fitted or top-dose-only effect, or another doubt; inactive = no such curve, though single readings can be large or run the other way
Target sequence (P15428 whole entry, looked up): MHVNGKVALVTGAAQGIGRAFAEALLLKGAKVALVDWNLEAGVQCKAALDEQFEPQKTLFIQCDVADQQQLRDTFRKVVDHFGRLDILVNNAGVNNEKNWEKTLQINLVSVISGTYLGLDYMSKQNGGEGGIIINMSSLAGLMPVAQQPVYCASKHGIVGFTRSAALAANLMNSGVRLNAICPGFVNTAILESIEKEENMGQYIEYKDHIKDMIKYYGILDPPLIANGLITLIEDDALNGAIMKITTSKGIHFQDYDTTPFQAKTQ
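20 nM HPGD preincubated 15 min at room temperature with compound in 50 mM Tris-HCl pH 8, 0.01% Tween 20. Started with 1 mM NAD+ and 30 uM prostaglandin E2; NADH fluorescence (360/450 nm) read 5 times over 30-s intervals, last minus first.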
IMPase Li inh – membrane-permeable IMPase blocker, potentiated with lithium. CHO-M1 cells, IP1 TR-FRET (IP-One), carbachol + lithium. Potency, µM (titrated, usually from 59.4 µM), hits mostly inhibitors. actives 0.35% (n = 210,000);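 note: IP1 builds up when IMPase is blocked and the TR-FRET signal falls; nearly all actives have a fitted effect of over 50% in size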
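CHO cells stably expressing M1 receptor (2000/well, cultured 16–30 h) treated 30 min at 37C with compound plus low lithium. Cytosolic IP1 by TR-FRET (665/620 ratio and 620 channel) after 10 min lysis; AC50 by Hill fit.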
PNC inhibitor – perinucleolar compartment assembly inhibition | PC3M PTB-GFP, PNC prevalence imaging, 16 h; active compounds read low | activity change (PNC), negative = inhibition, % at 10 µM | actives 3.1% (n = 140,000) | AID 2417;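 active = readout at or below -70, meaning at least 70% loss of cells showing the perinucleolar compartment, a nuclear body marking cancer cells; inconclusive = readout between -30 and a set limit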
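PC3M cells stably expressing PTB-GFP, 750–1000 cells/well, treated 16 h at 37 °C with compound (23 nl of library stock), in duplicate. After paraformaldehyde fixation and Hoechst stain, imaged at 20x; PNC prevalence scored by image analysis.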
ALDH1A1 inh – inhibitors of human aldehyde dehydrogenase 1A1; Potency, µM (series often up to 75.3 µM), most hits filed as inhibitors; Purified ALDH1A1, NADH fluorescence, propionaldehyde substrate; P00352; actives 7.3% (n = 220,000); active = well fitted inhibition curve with a large enough effect, not every such curve was filed as active; inconclusive = small, poorly fitted or top-dose-only effect, or another doubt; inactive = no such curve, though single readings can be large or run the other way
NPSR antagonist – neuropeptide S receptor (human) antagonism, cAMP | AID 1461 | actives 1% (n = 220,000) | CHO-NPSR cells, cAMP TR-FRET, antagonist mode | Potency, µM (highest dose often 38.3 µM), most hits filed as inhibitors | Q6W5P4; note: nearly all actives have a fitted effect of over 50% in size
IMPase cell inh – membrane-permeable compound that blocks inositol monophosphatase. P97697. CHO-M1 cells, IP1 accumulation, HTRF TR-FRET ratio. inhibition (IP1 accumulation), % at 46.1 µM. 120,000 tested, under 10 active. AID 901; active = well fitted curve in the direction sought with a large enough effect in the signal ratio, not every such curve was filed as active; inconclusive = small, poorly fitted or top-dose-only effect, or a change in a side signal; inactive = no such curve, though single readings can be large or run the other way; the % refers to the signal ratio;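 note: cells stimulated with carbachol in lithium chloride buffer; higher means more IMPase inhibition seen as more IP1 and lower FRET ratio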
Target sequence (P97697 whole entry, looked up): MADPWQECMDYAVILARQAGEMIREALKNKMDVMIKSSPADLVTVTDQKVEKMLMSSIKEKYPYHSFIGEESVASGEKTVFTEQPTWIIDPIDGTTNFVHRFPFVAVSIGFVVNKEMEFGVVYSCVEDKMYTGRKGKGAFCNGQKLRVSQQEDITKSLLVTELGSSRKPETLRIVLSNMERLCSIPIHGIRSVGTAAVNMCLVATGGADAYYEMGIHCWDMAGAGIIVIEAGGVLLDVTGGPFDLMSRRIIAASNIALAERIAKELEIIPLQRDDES
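Seeded CHO-M1 cells were dosed with compound at up to 46 uM, stimulated with carbachol for 30 min, then lysed in IP-One detection reagents. Higher IP1 lowers the TR-FRET signal.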
Numbers stand for hits; - = inactive; ? = inconclusive; . = not tested or not shown; [ ] = another dose, or the depositor's remark. A selection: hits, their analogues and other compounds. The true share with any hit is near 11%. Unless noted, calls come from the whole dose curve; as a rule, active = well fitted curve in the direction sought with a large enough effect; inconclusive = small, poorly fitted or top-dose-only effect, or another doubt; inactive = no such curve, though single readings can be large; an effect the other way counts as inactive or inconclusive.

SMILES	HPGD block	IMPase Li inh	PNC inhibitor	ALDH1A1 inh	NPSR antagonist	IMPase cell inh
O=C(CCl)NCc1cc(-c2ccc(Cl)cc2)no1	.	-	.	22µM	-	.
Cc1ccccc1-c1nccc(NCCN2CCOCC2)n1	.	-	.	31.6µM	.	.
O=C(NCc1ccccn1)C(=O)NN=C1CCCCCCCCCCC1	.	-	.	-	-	.
O=C(OCC(=O)N1CCN(C(=O)c2ccco2)CC1)c1sc2cc(F)ccc2c1Cl	-	-	-	28.2µM	-	-
Cc1ccc(C(C)C)c(OCC(=O)NN=C2CCCC2)c1	.	-	.	-	-	.
CSc1nc(-c2ccco2)nn1C(=O)Cc1ccccc1	-	-	?	-	-	-
O=C(c1ccc(COc2ccccc2Br)o1)N1N=C(C(F)F)CC1(O)C(F)F (centres undefined)	-	-	?	-	-	.
O=C1CC(N2CCN(Cc3ccc4c(c3)OCO4)CC2)C(=O)N1c1cccc(Cl)c1 (centres undefined)	-	-	-	?	-	-
CCN1C(=O)N[C@@H](c2ccc(Br)cc2)C(C(C)=O)=C1C	-	-	.	-[13.5 µM]	.	.
CCOc1ccc(NC2=NCCC(=O)N2Cc2cccs2)cc1	-	-	?	?	-	-
Cc1ccccc1N(C)S(=O)(=O)c1ccc2[nH]cc(C(=O)NCC3CCCO3)c(=O)c2c1 (centres undefined)	?	-	-84.4	?	-	-
Cc1c(N/C=C(\Cl)C(=O)C(F)(F)F)c(=O)n(-c2ccccc2)n1C	.	-	.	32µM	-	.
O=C(CN1CCN(S(=O)(=O)c2ccc(F)cc2)CC1)Nc1cccc(C(F)(F)F)c1	-	-	?	-	-	-
CCOC(=O)CN1C(=O)C(O)(C2CCc3ccccc3C2=O)c2ccccc21 (centres undefined)	-	-	-	3.2µM	-	-
Cc1ccc(NC(=O)c2ccccc2O)cc1	-	-	-100	-	-	-
O=C(CSc1ncc(-c2ccccc2)[nH]1)Nc1ccccc1	-	-	-	-	-	-
COC(=O)CSc1cnc2ccccc2n1	-	-	-	-	-	-
COc1ccc(-c2nc3c(-c4ccc(Cl)cc4)cnn3cc2C)cc1F	.	-	.	?	-	.
Cc1ccccc1N(CC(=O)N/N=C/c1cc(C)n(-c2ccccc2C)c1C)S(C)(=O)=O	?	-	-	4µM	?	-
CCOc1ccc(C(=O)NCC2CCCO2)cc1 (centres undefined)	16µM	-	-	-	-	-
O=C(N=C1c2ccccc2CN1c1ccc(F)c(F)c1)c1cccnc1	.	-	.	14µM	-	.
Cc1ccc(C2C(C(=O)c3cc4ccccc4o3)=C(O)C(=O)N2CCN2CCOCC2)o1 (centres undefined)	-	-	-	14µM	-	-[1.84 µM]
CC(=O)N(C)c1ccc(NC(=O)c2ccco2)cc1	-	-	-	-	-	-
O=C(Nc1ccccc1)c1ccc2nc(-c3ccco3)c(-c3ccco3)nc2c1	5µM	-	-	0.18µM	-	-
COc1cc(NC(=O)COc2ccc(-n3cnnn3)cc2)c(OC)cc1Cl	-	-	?	-	-	-
SMILES	HPGD block	IMPase Li inh	PNC inhibitor	ALDH1A1 inh	NPSR antagonist	IMPase cell inh
S=C1NC(c2cccs2)=CC(c2ccc(Br)cc2)N1 (centres undefined)	32µM	-	-	0.4µM	-	.
C#CCO[C@@H]1C[C@H](n2cnc3c(NC(=O)c4ccccc4)ncnc32)O[C@@H]1CO	.	.	.	.	-	.
Cn1c(=O)c2c(nc(NCc3ccco3)n2CC(O)COc2ccccc2)n(C)c1=O (centres undefined)	-	-	-	-	-	-
Cn1ncc([N+](=O)[O-])c1C(=O)Nc1nc2ccccc2n1CCN1CCCCC1	-	7.9µM	-	?	-	-
Cc1[nH]c2ccccc2c1CCN(Cc1cccnc1)C(=S)Nc1ccc(F)cc1	.	-	.	?	7.9µM	.
CC(C)(C)c1ccc(-c2nc(C=O)c3ccccn23)cc1	-	-	-	?	-	-
CCC(=O)N(Cc1ccco1)c1nc(C(=O)Nc2ccc(Cl)cc2)c(C)s1	?	-	-	22.4µM	-	-
Cc1c(Cl)c(C(=O)Nc2nc3ccccc3n2CCN2CCCCC2)nn1C	-	-	-	-	-	-
Cc1ccc(NCCC(=O)c2ccc(Cl)cc2)cc1	-	-	-	1.41µM	-	-
Cc1ccc(/C=N/n2c(-c3ccncc3)n[nH]c2=S)o1	.	-	.	-	-	.
COC(=O)CN(C#N)c1nc(N(C)C)nc(N(C)C)n1	.	-	.	-	-	.
Cc1cc(N2CCN(c3ccccc3)CC2)n2ncnc2n1	.	-	.	-	-	.
CCCOC(=O)CN1C(=O)c2ccccc2C1=O	-	-	-	22µM	-	-
Cc1nnc(NC(=O)CSc2nnc(-c3ccc(S(=O)(=O)N4CCCC4)cc3)n2C)s1	-	-	-	?	-	-
CN(C)CCCC(=O)c1ccc2c(c1)OCO2	-	-	-	-	-	-
CC1CCc2c(C(=O)NCC3CCCO3)csc2C1 (centres undefined)	7.94µM	?	-	?	-	-
CCOc1ccc(NC(=O)CSc2nnc(-c3ccccc3Cl)n2Cc2ccco2)cc1	.	.	-	14.1µM	-	-
O=C(CSc1ccc(-c2ccco2)nn1)N1CCCC1	.	-	.	?	-	.
CCOC(=O)C1(Cc2cccc(Cl)c2)CCCN(C(=O)c2cccnc2)C1 (centres undefined)	.	-	.	-	-	.
COc1ccc(CCNC(=O)COC(=O)/C=C/c2cccs2)cc1	.	-	.	?	-	.
